Most compounds without a hit are left out; they make up all but 3.4% or so of the library.
HttQ103 aggreg: reduces HttQ103-GFP aggregates in PC12 cells; 220,000 tested, 1.1% active; PC12 HttQ103-GFP aggregates, Acumen cytometry, 40 h; Potency, µM (top dose mostly 46.1 µM), hits mostly inhibitors; also: nearly all actives have a fitted effect of over 60% in size
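Aggregate formation scored by laser-scanning cytometer (488 excitation, 500–530 emission) in lysed PC12 cells expressing Q103-GFP after 100 nM tebufenozide induction; library tested in dose series, with ATPLite reagent added in the multiplex.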
IMPase Li cell: cell-permeable IMPase inhibitors with lithium potentiation | CHO-M1 cells, IP1 TR-FRET (IP-One), carbachol + lithium | Potency, µM (top dose mostly 59.4 µM), hits mostly inhibitors | 210,000 tested, 0.35% active | AID 1457;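 also: IP1 builds up when IMPase is blocked and the TR-FRET signal falls; nearly all actives have a fitted effect of over 50% in size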
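CHO cells stably expressing M1 receptor (2000/well, cultured 16–30 h) treated 30 min at 37C with compound plus low lithium. Cytosolic IP1 by TR-FRET (665/620 ratio and 620 channel) after 10 min lysis; AC50 by Hill fit.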
IMPase cell inh: cell-permeable inhibitors of inositol monophosphatase (IMPase); 120,000 tested, under 10 active; inhibition (IP1 accumulation), % at 46.1 µM; CHO-M1 cells, IP1 accumulation, HTRF TR-FRET ratio; active = well fitted curve in the direction sought with a large enough effect in the signal ratio, not every such curve was filed as active; inconclusive = small, poorly fitted or top-dose-only effect, or a change in a side signal; inactive = no such curve, though single readings can be large or run the other way; the % refers to the signal ratio;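 also: cells stimulated with carbachol in lithium chloride buffer; higher means more IMPase inhibition seen as more IP1 and lower FRET ratio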
Target sequence (P97697 whole entry, looked up): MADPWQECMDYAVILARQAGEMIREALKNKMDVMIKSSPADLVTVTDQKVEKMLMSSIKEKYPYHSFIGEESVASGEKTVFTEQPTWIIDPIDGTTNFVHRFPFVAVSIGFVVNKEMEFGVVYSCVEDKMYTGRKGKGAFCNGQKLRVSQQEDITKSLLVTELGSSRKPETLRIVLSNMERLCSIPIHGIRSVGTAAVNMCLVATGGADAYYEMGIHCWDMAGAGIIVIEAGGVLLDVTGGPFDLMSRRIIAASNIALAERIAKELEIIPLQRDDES
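Measured: the HTRF emission ratio (665/620 nm) plus the 620 nm donor channel, each fitted to the Hill equation to give AC50. Cells were CHO-M1 given compounds up to 46 uM and a 30 min carbachol stimulation at 37C.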
HTT ATP protect: cytoprotection in Huntington HTT-Q103 PC12 cell model; PC12 HTT-Q103 induced, cytoprotection, ATP luminescence, 40 h; Potency, µM (titrated, usually from 56.4 µM), hits mostly activators; 230,000 tested, 0.14% active; AID 1471; also: nearly all actives have a fitted effect of over 45% in size
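Huntington model: PC12 line, ecdysone-inducible HTTQ103 exon1–GFP, tebufenozide 100 nM. Test articles in a dose series. Endpoint luminescence from cellular ATP.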
PNC assembly inh: perinucleolar compartment assembly inhibition; AID 2417; PC3M PTB-GFP, PNC prevalence imaging, 16 h; active compounds read low; 140,000 tested, 3.1% active; activity change (PNC), negative = inhibition, % at 10 µM;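 active = readout at or below -70, meaning at least 70% loss of cells showing the perinucleolar compartment, a nuclear body marking cancer cells; inconclusive = readout between -30 and a set limit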
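PC3M cells stably expressing PTB-GFP, 750–1000 cells/well, treated 16 h at 37 °C with compound (23 nl of library stock), in duplicate. After paraformaldehyde fixation and Hoechst stain, imaged at 20x; PNC prevalence scored by image analysis.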
NPSR antagonist: neuropeptide S receptor (human) antagonism, cAMP. Q6W5P4. Potency, µM (doses to about 38.3 µM), hits mostly inhibitors. AID 1461. CHO-NPSR cells, cAMP TR-FRET, antagonist mode. 220,000 tested, 1% active; also: nearly all actives have a fitted effect of over 50% in size
A number is an active result; . = inactive; ? = inconclusive; / = no result shown; [ ] = another dose, or the depositor's remark. Unless noted, calls follow the shape of the dose curve; as a rule, active = well fitted curve in the direction sought with a large enough effect; inconclusive = small, poorly fitted or top-dose-only effect, or another doubt; inactive = no such curve, though single readings can be large; an effect the other way counts as inactive or inconclusive.

SMILES	HttQ103 aggreg	IMPase Li cell	IMPase cell inh	HTT ATP protect	PNC assembly inh	NPSR antagonist
COc1ccc(-n2c(=O)cnc3cnc(N4CCOCC4)nc32)cc1	/	.	/	.	/	/
CS(=O)(=O)N(CCC#N)Cc1ccc(/C=C2\C(=O)Nc3ccccc32)o1	11µM	.	/	.	/	.
O=C(NNC(=O)C1CCN(S(=O)(=O)c2ccc(Cl)cc2)CC1)c1ccc(S(=O)(=O)N2CCCCC2)cc1	25µM	.	/	.[10 µM]	.	.
COC(=O)C(C(C)=O)C(NC(=O)NCc1ccccc1)c1ccccc1 (stereo not drawn)	/	/	/	.[10 µM]	/	/
O=c1c(O)c(-c2cccs2)oc2ccccc12	11µM	.	.	.[10 µM]	.	.
O=C(c1ccncc1)N1CCC2(CC1)CCN(C(c1ccccc1)c1ccccc1)CC2	/	.	/	?	/	/
CCN(CC)S(=O)(=O)c1ccc(C)c(NS(=O)(=O)c2cc(/C=C/C(=O)O)cc(OC)c2OC)c1	.	.	/	.	/	.
CCCCOC(=O)/C(=C/c1cn(C)c2ccccc12)NC(=O)c1ccc(OC)cc1	.	.	/	.[10 µM]	-93	.
COc1ccccc1N1CCN(C(=O)CCn2c(=O)[nH]c3ccccc3c2=O)CC1	.	.	.	.	-107	.
CC(C)(C)OC(=O)NCCc1nnc(SCc2ccccc2Cl)o1	.	.	.	.	.	.
CCOC(=O)OCC1OC(c2ccc(C(C)=O)cc2)C=CC1OC(=O)OCC (stereo not drawn)	/	/	/	.[10 µM]	/	/
O=c1[nH]c(=O)n(Cc2ccco2)c2c1C(C(F)(F)F)(C(F)(F)F)N=C(c1ccc(F)cc1)N2	1.3µM	.	.	.[10 µM]	.	.
c1ccc(-c2nc3nonc3nc2-c2ccccc2)cc1	3.2µM	.	.	.	.	.
CC1(C)Cc2c(c(-c3ccco3)[nH]c(=O)c2C#N)CS1	.	.	.	.[10 µM]	.	.
O=c1ccn(Cc2ccccc2)cc1	.[9.22 µM]	/	/	.[10 µM]	/	.
COC(=O)c1ccc(CNC(=O)COC(=O)CC23CC4CC(CC(Br)(C4)C2)C3)cc1	.	.	/	.[10 µM]	?	.
Cc1ccc2[nH]c3c(NCCN4CCOCC4)ncnc3c2c1	.	.	.	.[1.9 µM]	-84	.
COc1ccc(-c2n(Cc3ccccc3)c3ccccc3[n+]2Cc2ccccc2)cc1	/	.	/	/	/	10µM
CCc1nc2c(sc3nc(N4CCOCC4)c4c(c32)CC(C)(C)OC4)c(=O)o1	.[9.22 µM]	.	.	.	.	.
CCc1ccc(/C=C2\Oc3c(ccc(O)c3CN3CCN(C)CC3)C2=O)cc1	.[9.22 µM]	/	/	.[10 µM]	/	10µM
Cc1ccc(-c2c3c(nc4sc(C(N)=O)c(N)c24)CCC3)cc1	10µM	.	.	.	.	.
CC1CCCC(C)N1C(=O)c1cccc2c1-c1ccccc1/C2=N/O (stereo not drawn)	7.9µM	.	.	.[1.9 µM]	.	.
O=C(/C=C/c1cccc(Cl)c1)Nn1c(-c2cccs2)nc2ccccc2c1=O	.	.	/	.[10 µM]	.	.
COc1nc(Nc2ccc(OC)c(Cl)c2)nc(OC)n1	.	.	.	.[0.074 µM]	-80.8	.
C=CCOc1cccc(C2C(C(=O)c3ccc(C)o3)=C(O)C(=O)N2c2nccs2)c1 (stereo not drawn)	.	/	?	/	?	5µM
SMILES	HttQ103 aggreg	IMPase Li cell	IMPase cell inh	HTT ATP protect	PNC assembly inh	NPSR antagonist
Cc1cccc(CNc2cc(-c3ccccc3C)ncn2)c1	/	.	/	.	/	/
CC(C)C[C@H](NC(=O)C1(c2ccccc2)CCN(C(=O)[C@H]2CSCN2C(=O)OC(C)(C)C)CC1)C(=O)O	.	.	/	/	-114	.
COc1ccccc1-n1c(SCc2cc(=O)oc3cc(O)ccc23)nc2ccccc2c1=O	.	.	/	.[0.074 µM]	.	.
CC(=O)NCCNc1ccnc(-c2ccccc2C(F)(F)F)n1	/	.	/	.	/	/
O=C(COC(=O)C1CCCCC1)Nc1ccc(S(=O)(=O)N2CCOCC2)cc1	.	.	/	.	/	.
Cc1cc2nc(CCN(Cc3cccnc3)C(=S)Nc3ccc(F)cc3)[nH]c2cc1C	.	.	.	.	.	.

Assay outcomes: PubChem BioAssay, National Center for Advancing Translational Sciences (NCATS)
